In the library only some 3.8% were active in any assay of this set; here they are far more common.
TGFb inhibitor = inhibitors of TGF-b signaling; AID 588855; 1.2% of 410,000 active; HepG2 CAGA-GFP TGF-b/SMAD3 reporter, GFP fluorescence, 18 h; TGF-beta stimulated, 500 pg/mL final; Potency, µM (top dose mostly 46.1 µM), inactives show at the top dose activity, negative = inhibition, hits mostly inhibitors; note: % is set by controls: 0 for no effect and ±100 for the full control effect; nearly all actives have a fitted effect of over 65% in size
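Per well, imaged GFP fluorescence of HEPG2 CAGA-GFP cells gives the signal; cells get compound, then TGF-beta (500 pg/mL final), 18 h at 37 degrees C; %Activity versus -TGF-beta and +DMSO controls.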
A549 viability = A549 cytotoxicity, counter-screen for Nrf2 inhibitors; AID 504648; 0.16% of 390,000 active; A549 ARE-Fluc cells, CellTiter-Fluor viability, 18-24 h; Potency, µM (highest dose often 46 µM), for inactives: top-dose activity change, negative = cytotoxicity, hits mostly inhibitors; note: % is set by controls: 0 for no effect and ±100 for the full control effect
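A549 ARE-Fluc cells in 5% FBS OPTI-MEM, 5000 cells/well, rested 2 h then exposed to compounds in concentration-response for 18-24 h at 37 °C. Viability by CellTiter-Fluor fluorescence (Ex 405/Em 525) after 30 min; luciferase luminescence (BugLite, 15 min, RT) read afterwards.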
ATXN viability = reduces viability in counter-screen for ATXN expression inhibitors; S2 cells (HEK-293 line with an ATXN2-luciferase reporter) viability, CellTiter-Fluor protease fluorescence, 24 h; Potency, µM (doses to about 56.7 µM), actives largely listed as cytotoxic; 0.49% of 400,000 active; AID 651635; note: nearly all actives have a fitted effect of over 40% in size
HepG2 tox = counter-screen for TGF-b inhibitors: cytotoxicity in HepG2 cells. HepG2 CAGA-GFP viability, ATP luminescence, 18 h. Potency, µM (highest dose often 46.1 µM), for inactives: top-dose activity change, negative = cytotoxicity, most hits filed as cytotoxic. 0.76% of 410,000 active
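HepG2 CAGA-GFP cells (1000/well, DMEM with 1% FBS) received compound, then TGF-beta at 500 pg/mL final, and were incubated 18 hours at 37 degrees C. Viability was read by CellTiter-Glo luminescence. Media-only wells were set as complete cell-killing and DMSO as no toxicity.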
ATXN2 expr inh = reduces ATXN2 reporter expression in HEK-293 cells. HEK-293 ATXN2-luciferase reporter, luminescence, 24 h. Potency, µM (highest dose often 57 µM), for the others: at the top dose activity change, negative = inhibition, actives largely listed as inhibitors. 0.72% of 360,000 active. AID 1745845; note: % is set by controls: 0 for no effect and ±100 for the full control effect; nearly all actives have a fitted effect of over 55% in size
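qHTS (up to 57 uM final) was run with 24 h compound exposure of reporter cells at 37 °C. Each well was multiplexed: SteadyGlo luminescence measured ATXN2-luciferase expression after a fluorogenic Gly-Phe-AFC viability readout (25 uM final).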
Nrf2 inh = inhibitors of Nrf2 signaling; A549 ARE-Fluc reporter, luciferase luminescence, 18-24 h; Potency, µM (doses to about 46 µM), for the others: at the top dose activity change, negative = inhibition, most hits filed as inhibitors; 2.1% of 360,000 active; note: % is set by controls: 0 for no effect and ±100 for the full control effect; nearly all actives have a fitted effect of over 60% in size
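Nrf2 activity is the BugLite luminescence, read 15 min after reagent at room temperature, following CellTiter-Fluor cytotoxicity readout (30 min, 37C). Compound titrations were applied for 18-24 h to 5000 A549 ARE_Fluc cells/well in 5% FBS OPTI-MEM.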
Numbers without * were called inactive; i = inactive; ? = inconclusive; nt = no result given. Calls come from the whole dose curve; as a rule, active = well fitted curve in the direction sought with a large enough effect; inconclusive = small, poorly fitted or top-dose-only effect, or another doubt; inactive = no such curve, though single readings can be large; an effect the other way counts as inactive or inconclusive. Potency is the fitted concentration of half-maximal effect.

SMILES	TGFb inhibitor	A549 viability	ATXN viability	HepG2 tox	ATXN2 expr inh	Nrf2 inh
C=CCNC1=C(Cl)C(=O)c2ccccc2C1=O	?	?	i	12.6µM*	-35.7%	16.4µM*
CC(C)Cn1c(N)c(C(=O)COC(=O)C2CCCCC2)c(=O)n(C)c1=O	-5.2%	-9.1%	?	-18.2%	-6.2%	?
CCN(CC)S(=O)(=O)c1ccc2c(c1)c(=O)c(C(=O)N1CCN(c3cc(C)ccc3C)CC1)cn2C	8.0%	6.8%	i	-11.3%	-5.3%	-17.2%
COc1ccc(-c2nc3ccccc3nc2-c2ccc(OC)c(OC)c2)cc1OC	38.1%	-9.3%	?	-40.7%	nt	?
CC(C)n1cc(CN2CCCC(C(=O)Nc3cccc(-c4cc5ccccc5[nH]4)c3)C2)cn1 (stereo unspecified)	?	-5.1%	?	-102.7%	28.2µM*	-20.6%
CCCCCOc1ccc(NC(=O)C(=O)NCCCn2ccnc2)cc1	-9.0%	-0.5%	?	-20.4%	-32.7%	9.2µM*
COc1ccccc1NS(=O)(=O)c1cccc(NC(=O)NCCCl)c1	-8.3%	1.7%	i	7.6%	6.8%	4.9%
COc1cccc(CN2CCC2(C)C(=O)Nc2ccc(C)c(O)c2)c1F (stereo unspecified)	8.4%	nt	?	-36.6%	-21.1%	nt
CCOC(=O)c1cccc(NC(=O)NC(C)c2c(-n3cccc3)sc3c2CCN(C)C3)c1 (stereo unspecified)	?	-3.1%	nt	-49.2%	nt	1.0%
CCOc1ccc(OCC)c(S(=O)(=O)n2cc(C)nc2CC)c1	-24.6%	9.4%	?	-22.8%	nt	21.8%
FC(F)(F)c1cnc(NNC(=S)Nc2ccccc2Cl)c(Cl)c1	7.08µM*	?	i	-48.8%	5.97µM*	?
C=CCS(=O)(=O)c1nc2ccccc2s1	17.8µM*	-7.4%	nt	10µM*	?	nt
CC(C)C(Cl)=NOC(=O)Nc1ccc(F)cc1	-11.0%	2.1%	21.2µM*	20µM*	?	-1.9%
O=C(CSc1nc2ccccc2c(=O)n1CCCN1CCOCC1)Nc1cccc(S(=O)(=O)N2CCCCCC2)c1	0.0%	?	?	1.6%	-2.1%	23.1µM*
COc1cccc(C(=O)Oc2c(CN3CCOCC3)cc(Cl)c3cccnc23)c1	?	?	?	-55.2%	10µM*	?
COc1ccc(C(CNC(=O)C2CC(=O)N(Cc3ccccc3)C2)N2CCOCC2)cc1 (stereo unspecified)	-0.4%	22.5%	i	-2.5%	nt	-2.8%
COc1cc(C(O)P(=O)(OC2CCCCC2)c2ccc(N(C)C)cc2)cc(OC)c1OC (stereo unspecified)	7.2%	1.0%	i	-4.4%	-4.5%	0.3%
COc1cc2c(NC3CCN(C)CC3)nc(N3CCCN(C)CC3)nc2cc1OCC1CCCCN1 (stereo unspecified)	11.2µM*	nt	nt	-11.3%	nt	nt
Cn1nnnc1Sc1ncnc2scc(-c3cccc(S(C)(=O)=O)c3)c12	?	?	?	-115.1%	8.91µM*	8.2µM*
COC(=O)c1ccc(CN(c2ccccc2Cl)S(C)(=O)=O)cc1	-0.8%	5.7%	i	5.8%	7.5%	-25.6%
O=C(O)c1sccc1Oc1ccc(NS(=O)(=O)c2ccccc2)cc1	7.8%	10.4%	i	2.7%	-15.5%	7.6%
COc1ccc(NC(=O)CSc2ncccc2C(=O)OC(C)C)cc1OC	17.8%	1.0%	i	52.0%	-20.4%	9.2µM*
Cc1nc(-c2ccccc2)sc1CCNS(=O)(=O)c1ccc(Br)cc1	11.2µM*	3.7%	i	-42.6%	?	nt
CCCCC(=O)NC(c1ccc(Cl)cc1Cl)c1ccc2cccnc2c1O (stereo unspecified)	?	-1.2%	i	-60.4%	?	?
CCCCC1C(=O)N(c2ccccc2)N(c2ccc(O)cc2)C1=O (stereo unspecified)	5.62µM*	?	7.94µM*	8.91µM*	5.62µM*	25.9µM*
SMILES	TGFb inhibitor	A549 viability	ATXN viability	HepG2 tox	ATXN2 expr inh	Nrf2 inh
O=C1C2C3C=CC(C3)C2C(=O)N1/N=C/c1cn(Cc2ccc(F)cc2)c2ccccc12 (stereo unspecified)	?	1.1%	i	0.891µM*	?	?
CCOC(=O)c1ccccc1S(=O)(=O)N1CCN(c2nc(-c3cccs3)nc3ccccc23)CC1	nt	6.9%	nt	nt	nt	-4.1%
CCOC(=O)c1ccc(NS(=O)(=O)c2ccc3c(c2)n(C)c(=O)n3C)cc1	-0.6%	11.5%	?	5.0%	-2.3%	20.6µM*
CC(C(=O)O)c1ccc(-c2ccccc2)c(F)c1 (stereo unspecified)	-2.6%	-6.4%	i	13.5%	0.6%	-11.3%
CCc1ccc2c(c1)C1(NN=C(c3ccc(C)cc3)S1)C(=O)N2 (stereo unspecified)	15.8µM*	?	?	-95.2%	?	?
Cc1cccc(-n2c(=O)c3c(c4cc(C)ccc4n3C)n(CC(=O)NCCC3=CCCCC3)c2=O)c1	-2.5%	-7.0%	i	-1.7%	6.8%	15.4%
CCc1ccccc1N1CC(c2nc3ccccc3n2Cc2cccc(C)c2)CC1=O (stereo unspecified)	6.31µM*	-21.6%	?	-32.7%	?	?
CCn1c(=O)c2sccc2n2c(CCC(=O)Nc3ccc(C(C)C)cc3)nnc12	-18.7%	-6.9%	i	-2.1%	-22.3%	?
COc1ccc(OC)c(CN2CCOc3ccc(C(O)c4cccnc4)cc3C2)c1 (stereo unspecified)	nt	nt	i	nt	nt	nt
CCOC(=O)c1c(C)oc2ncnc(N3CCN(c4cccc(Cl)c4)CC3)c12	11.2µM*	-16.5%	?	-46.3%	?	?
Cc1cc(C)c(C#N)c(Sc2nc(C)c([N+](=O)[O-])c(C)c2C#N)n1	?	nt	20µM*	12.6µM*	22.4µM*	nt
Cc1ccc2c(c1)CN(CCNC(=O)c1cccc(Cn3cccn3)c1)CC(C)O2 (stereo unspecified)	nt	nt	i	nt	nt	nt
CCN(CC)c1ccc2nc3ccc(N)cc3[n+](-c3ccccc3)c2c1	?	18.4µM*	15.8µM*	-45.1%	12.6µM*	14.6µM*
CN(C)C(=S)N=Nc1[nH]c2ccccc2c1O	2.82µM*	0.4%	nt	-71.9%	nt	13.4%
C/C(=N/Nc1ccc([N+](=O)[O-])cc1)c1ccc(C)cc1C	3.55µM*	?	?	-37.1%	-12.8%	?
Cc1ccc(OCCOc2ccc(Br)cc2)c([N+](=O)[O-])n1	15.9%	13.9%	?	-16.7%	64.8%	?

Screens from PubChem BioAssay.
